# Shown are actives, neighbours in structure and some others; about 2.4% of the full set was active somewhere.
# POLK inh – blocks human DNA polymerase kappa activity. Q9UBT6. purified Pol kappa, fluorescent DNA synthesis assay, 10 min. Potency, µM (titrated, usually from 107 µM), most hits filed as inhibitors. 0.53% of 400,000 active. AID 588579
#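 First, compounds were pin-transferred onto 10 nM Pol kappa. After 15 min at room temperature, substrate was added to 50 nM final. Fluorescence was then measured kinetically at 0 and 10 min.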
# Pol eta inh – blocks human DNA polymerase eta activity; Q9Y253; recombinant Pol eta, fluorescent DNA replication assay; Potency, µM (series often up to 114 µM), actives largely listed as inhibitors; 1.2% of 390,000 active; AID 588591
# Target sequence (Q9Y253 whole entry, looked up): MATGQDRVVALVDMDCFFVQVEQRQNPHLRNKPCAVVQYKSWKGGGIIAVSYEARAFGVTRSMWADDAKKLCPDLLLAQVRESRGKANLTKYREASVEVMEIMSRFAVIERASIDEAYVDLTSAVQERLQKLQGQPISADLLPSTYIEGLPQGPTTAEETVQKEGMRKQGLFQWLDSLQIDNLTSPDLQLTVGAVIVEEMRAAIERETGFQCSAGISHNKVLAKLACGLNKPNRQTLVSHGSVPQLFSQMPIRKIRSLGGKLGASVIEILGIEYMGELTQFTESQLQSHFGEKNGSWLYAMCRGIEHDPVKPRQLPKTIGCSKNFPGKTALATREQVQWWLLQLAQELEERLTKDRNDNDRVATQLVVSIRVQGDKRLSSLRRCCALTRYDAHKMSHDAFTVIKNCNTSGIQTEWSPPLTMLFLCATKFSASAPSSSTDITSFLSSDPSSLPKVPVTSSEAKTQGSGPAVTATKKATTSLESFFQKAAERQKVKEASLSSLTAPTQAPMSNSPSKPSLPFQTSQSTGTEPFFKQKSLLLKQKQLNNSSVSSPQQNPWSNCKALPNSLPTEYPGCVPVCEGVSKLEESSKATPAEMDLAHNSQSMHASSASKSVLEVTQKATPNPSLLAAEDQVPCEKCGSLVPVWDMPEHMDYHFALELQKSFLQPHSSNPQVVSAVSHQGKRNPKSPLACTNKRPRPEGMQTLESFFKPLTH
#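 Pol eta (10 nM) was preincubated with compounds for 15 min at room temperature, after which fluorescent replication substrate (50 nM final) was added to start the reaction. Fluorescence was read kinetically at 0 and 10 min.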
# WRN helicase inh – blocks human WRN helicase. Potency, µM (top dose mostly 114 µM), most hits filed as inhibitors. WRN helicase unwinding, fluorescent forked duplex, kinetic. 0.46% of 360,000 active; further: nearly all actives have a fitted effect of over 55% in size
#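 Fluorescence dequenching readout, ex 525 nm/em 598 nm, kinetic mode: forked duplex DNA (100 nM final) with adjacent fluorophore and quencher unwound by WRN (20 nM final) with 2 mM ATP. Compound preincubation 15 min, room temperature.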
# FEN1 inh – blocks human flap endonuclease 1 | P39748 | Recombinant FEN1 flap cleavage, fluorescence, 15 min | Potency, µM (series often up to 114 µM), most hits filed as inhibitors | 0.35% of 390,000 active; further: nearly all actives have a fitted effect of over 65% in size
#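 Quantitative HTS format: each compound was titrated, incubated with 10 nM nuclease for 15 min at room temperature, then challenged with flap substrate at 50 nM final. Signal change over 15 min gave concentration–effect curves.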
# POLI inh – DNA polymerase iota (human) inhibition | Q9UNA4 | Pol iota fluorescent replication assay, 10 min | Potency, µM (titrated, usually from 115 µM), hits mostly inhibitors | 1% of 390,000 active
#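 Fluorescent replication assay read twice, at 0 min and 10 min after adding 50 nM (final) substrate. Enzyme (10 nM) and compounds were first incubated 15 min at room temperature; enzyme-free buffer wells were negative controls.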
# POLB inh – DNA polymerase beta (human) inhibition; P06746; Pol beta primer extension/strand displacement, fluorescence kinetic; Potency, µM (doses to about 114 µM), most hits filed as inhibitors; 1.3% of 340,000 active; AID 485314
#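 Homogeneous kinetic assay of primer extension and strand displacement by 10 nM Pol beta, preincubated 15 min at room temperature with compound before 50 nM substrate (final) was added. Read at 0 and 10 min; four-parameter Hill fit.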
# A number is an active result; n = inactive; u = inconclusive; x = not tested or not shown; [ ] = another dose, or the depositor's remark. The call rests on the fitted dose curve; in most records, active means well fitted curve in the direction sought with a large enough effect; inconclusive means small, poorly fitted or top-dose-only effect, or another doubt; inactive means no such curve, though single readings can be large; an effect the other way counts as inactive or inconclusive.
SMILES,POLK inh,Pol eta inh,WRN helicase inh,FEN1 inh,POLI inh,POLB inh
Cc1cc(C)cc(NC(=O)Cc2ccc(S(=O)(=O)N3CCCC3)s2)c1,n,n,n,n,n,x
COc1ccc2c(C)c(CC(=O)NCc3ccccc3Cl)c(=O)oc2c1OC,n,n,x,n,n,45µM
CCC(C)(C)c1ccc(CC(C)CN2C[C@@H](C)O[C@@H](C)C2)cc1 (stereo not given in full),n[19.4 µM],x,x,x,x,x
CCOc1ccc2c(c1)c(=O)c(C(=O)c1ccc(CC)cc1)cn2CC(=O)Nc1ccc2c(c1)OCCO2,n,n,x,n,n,n
CC[n+]1c(/C=C/C=C2/N(C)c3ccccc3C2(C)C)sc2ccccc21,26.7µM,x,x,x,x,x
CCCCCCCOc1ccc(CC(=O)NO)cc1,n,x,x,n,n,x
CN1CCN(c2ccnc(N(C)CCCCCCN)n2)CC1,n,x,x,n,n,x
CCCN1C(=O)C(NC(C)=O)c2ccccc21 (stereo not given),n,n,n,n,n,n
O=C(COc1ccccc1C(=O)Nc1ccccc1)Nc1cccc(Cl)c1,n,x,x,n,n,x
CCCN(CCC)CCNC(=O)c1cc2c(-c3ccccc3F)nn(C)c2s1,n,n,n,n,n,n
CCS(=O)(=O)c1nn2c(N)c(/C=C3/C=CC(=O)C(OC)=C3)c(=O)nc2s1,n,u,n,n,n,n
CCOc1cc2sc(N3CCC(C(=O)Nc4ccc(C)cc4C)CC3)nc2cc1Br,n,n,x,n,n,n
Cc1nc2ccc(NC(=S)NC3CC3)cc2nc1C,n,n,n,n,n,n
COc1ccc(N2CCN(S(=O)(=O)c3ccc(OC)c(-c4noc(C)n4)c3)CC2)cc1,n,n,x,n,n,u
CCN(CC)c1nc2ccccc2n2cnnc12,n,n,n,n,89µM,n
CCN(CC)CCCC(C)Nc1cc(/C=C/c2ccccc2Cl)nc2cc(Cl)ccc12 (stereo not given),n[19.4 µM],x,x,n,70.8µM,x
O=C(CSc1nc(=O)[nH]c2c1CCC2)NCc1ccc(F)cc1,n,n,x,n,n,n
COc1ccccc1N(C(=O)CCl)c1cn(C(C)=O)c2ccccc12,n,45µM,n,n,n,n
CCOC(=O)[C@H](CCc1ccccc1)N[C@@H](C)C(=O)N1C(=O)N(C)C[C@H]1C(=O)O,n[19.4 µM],x,x,x,x,x
Cc1cc(C(=O)O)ccc1-c1ccc(/C=C2\SC(=O)N(CC(=O)Nc3ccc4c(c3)OCO4)C2=O)o1,x,x,x,x,x,n
COC1=C(Nc2ccc(C)cc2)C(=O)c2ccccc2C1=O,n,n,n,n,u,u
CCOc1cccc(C(=O)c2ccc(O)c(O)c2O)c1,4.47µM,x,x,x,x,x
COc1ccc(C2CC(c3cccs3)=NN2C(=O)CSc2nc3c(cnn3-c3ccccc3)c(=O)[nH]2)cc1 (stereo not given),n,n,n,n,n,n
Cc1cc(C)nc(NC(=O)/C=C/c2ccccc2Cl)n1,n,n,n,n,n,n
COc1cccc(/C=C(\C#N)C(=O)Nc2ccc(NC(C)=O)cc2)c1OC,n,n,x,n,n,n
SMILES,POLK inh,Pol eta inh,WRN helicase inh,FEN1 inh,POLI inh,POLB inh
O=C(Cc1ccc(S(=O)(=O)N2CCCC2)s1)N1CCN(c2ccccc2)CC1,n,n,n,n,n,31.6µM
Cc1ccc(C(=O)OCc2cc(=O)n3nc(-c4cccs4)sc3n2)cc1,u,89µM,x,n,u,18µM
N#CC(C#N)=C1C=CC=CN1/C(=C\c1ccco1)C(=O)c1ccccc1,n,n,17.8µM,n,n,n
Cc1nn(-c2ccccn2)c2c1-c1nc(N)sc1CC2,n,x,x,u,3.2µM,x
Cc1nn2c(=O)cc(COC(=O)c3ccccc3NC(=O)C(C)C)nc2s1,n,79µM,x,n,n,n
COc1cc(OC)cc(C(=O)Nc2nc(-c3nnn(-c4ccc(F)c(Cl)c4)c3C)ns2)c1,n,n,x,n,u,3.16µM
CCc1ccc(N=C2NC(=O)/C(=C/c3cc(OC)c(O)c(OC)c3)S2)cc1,n,n,n,u,n,u
COC(=O)c1nc(N2CCN(S(=O)(=O)c3ccc(C)cc3)CC2)c2ccccc2n1,n,x,x,n,n,x
COc1cc2c(C#N)c(N3CCN(C)CC3)nc(N)c2c(N)n1,x,x,x,x,x,n
Cc1cccc(NC(=O)CSc2cn(CC(=O)N3CCOCC3)c3ccccc23)c1C,n,n,x,n,n,n
Cc1ccc(C(=O)OCC(=O)Nc2c(Cl)cc(S(N)(=O)=O)cc2Cl)o1,u,n,n[11.6 µM],n,70.8µM,u
COc1ccc(NS(=O)(=O)c2ccc(O)c(NC(=O)c3cc4c(C)nn(-c5ccc(F)cc5)c4s3)c2)cc1,u,20µM,u,56.2µM,28.2µM,10µM
COCCN(C(=O)CSc1n[nH]c(-c2ccc(OC)cc2)n1)c1c(N)n(Cc2ccccc2)c(=O)[nH]c1=O,n,n,n,n,n,x
COc1ccc(/C=N/NC(=O)c2cc(-c3cccn3C)n[nH]2)cc1OC,u,u,n[11.6 µM],u,u,8.9µM
C#CCOCCOCCOCCNc1nc(N2CCN(C(=O)CCCCCCCCCCNC(=O)[C@H](CCCCN)n3cc(C[C@@H](C)CC)nn3)CC2)nc(N2CCN(C(=O)CCCCCCCCCCNC(=O)[C@H](CCCN=C(N)N)n3cc(C[C@@H](C)CC)nn3)CC2)n1,n,28µM,32µM,25µM,n,x
CCCCC1=CC2=C(c3ccco3)C(=O)C(C)(OC(=O)c3ccc(OC)cc3)C(=O)C2=CN1CCc1ccccn1 (stereo not given),n,n,n,n,11µM,50µM
CC1=Nc2ccccc2/C1=C/c1c(N)n2c(S(=O)(=O)CC(C)C)nsc2nc1=O,n,40µM,u,n,n,u
O=C(O)CC1(CC(=O)Nc2ccccc2N2CCOCC2)CCCC1,n,n,n,n,n,10µM
COc1ccc(OCC(=O)Nc2ccccc2Cl)cc1,n,n,n,n,n,17.8µM
Cc1cccc(NC(=O)CSc2ccc(-c3ccco3)nn2)c1C,u,n,u,n,13µM,u
Nc1ccc(Oc2ncccn2)cc1,n,40µM,n,n,u,n
COc1ccccc1NC(=O)CSC1=Nc2ccccc2C2=NC(CCC(=O)NCc3ccco3)C(=O)N12 (stereo not given),n,n,x,n,n,n
COc1ccc(C2NC(c3ccc4c(c3)OCO4)=CC(c3ccccc3O)N2)cc1OC (stereo not given),n,x,x,n,n,x
Cc1ccccc1NC(=O)Cn1c(O)c(N=NC(=O)c2ccccc2O)c2ccccc21,u,u,n,n,u,10µM

# Compound activity as filed in PubChem.
